# AMA1-RON2 inh – qHTS for Inhibitors of AMA1-RON; Towards Development of Antimalarial Drug Lead: Primary Screen | hit rate 0.2% among 360,000 | Plasmodium falciparum AMA1 (3D7) - RON2 peptide interaction | AlphaScreen AMA1-biotinylated RON2 peptide binding | Potency, µM (doses to about 58.2 µM), for inactives: top-dose activity change, negative = inhibition, most hits filed as inhibitors | AID 720542, 2013;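 further: potency means the concentration at half of the fitted maximal effect; 0% = vehicle wells and -100% = peptide control; nearly all actives have a fitted effect of over 45% in size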
#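 AMA1 (3D7) with his tag at 25 nM final met compounds first, then biotinylated RON2 peptide at 25 nM; detection used donor plus acceptor beads, 10 µg/mL apiece, read by AlphaScreen after 30 min at room temperature.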
# Cycloheximide cs – Cycloheximide Counterscreen for Small Molecule Inhibitors of Shiga Toxin; cell reporter, cycloheximide protein synthesis inhibition counterscreen; max response, %; hit rate 12% among 300,000; AID 2314, 2010; in the data active means max response mostly above about 13%, no sharp cut-off; inactive means mostly below about 14%; further: read at 38.3 µM for the half of the compounds with a filed dose; 0% is about no effect
# HCV inhibitor – qHTS Assay for Inhibitors of Hepatitis C Virus (HCV) | Huh7.5.1 HCVcc-Cre infection, luciferase reporter, 44 h | Potency, µM (highest dose often 41.8 µM), inactives show top-dose activity change, negative = inhibition, hits mostly inhibitors | hit rate 3.4% among 340,000 | AID 651820, 2012; further: potency means the concentration at half of the fitted maximal effect; on the % scale 0 is the no-effect control and ±100 the full control effect
#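 Antiviral activity was scored by luciferase reporter output from cells infected with HCVcc-Cre (~0.5 moi) in presence of compound, 44 h infection period, cells seeded 1,000/well 4 h prior.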
# Shiga toxin inh – A qHTS for Small Molecule Inhibitors of Shiga Toxin | AID 2315, 2010 | inhibition, % at 38.7 µM | Vero cells, Shiga toxin protein synthesis inhibition reporter | hit rate 9.2% among 290,000; in the data active means inhibition mostly above about 28%, no sharp cut-off; inactive means mostly below about 43%; further: 0% is about no effect
# Pf growth 48h – Primary qHTS for delayed death inhibitors of the malarial parasite plastid, 48 hour incubation; P. falciparum luciferase growth in erythrocytes, 48 h; Potency, µM (top dose mostly 28.7 µM), inactives show top-dose activity change, negative = inhibition, usual class: inhibitors; hit rate 5.9% among 310,000; AID 504832, 2011; further: potency means the concentration at half of the fitted maximal effect; on the % scale 0 is the no-effect control and ±100 the full control effect
#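 Parasite viability was followed by luminescence of a genomically integrated firefly luciferase. Cultures held 0.1% parasitemia at 2% hematocrit (final), incubated under 5% CO2 at 37 C.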
# Pf growth 96h – Primary qHTS for delayed death inhibitors of the malarial parasite plastid, 96 hour incubation. Potency, µM (highest dose often 28.7 µM), without a hit: at the top dose activity change, negative = inhibition, usual class: inhibitors. P. falciparum luciferase reporter growth, 96 h. AID 504834, 2011. hit rate 6.9% among 320,000; further: potency means the concentration at half of the fitted maximal effect; on the % scale 0 is the no-effect control and ±100 the full control effect
#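 Infected RBCs, 2% Hct / 0.05% parasitemia final; luciferase-reporter P. falciparum; cpd 96 h, 37 C, 5% CO2; luciferase detection reagent; luminescence.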
# * hit, by the source's call; i = inactive; ? = inconclusive; nt = no result shown; [ ] = another dose, or the depositor's remark. Shown are actives, neighbours in structure and some others; about 21% of the full set was active somewhere. Unless noted, the call rests on the fitted dose curve; in most records, active means well fitted curve in the direction sought with a large enough effect; inconclusive means small, poorly fitted or top-dose-only effect, or another doubt; inactive means no such curve, though single readings can be large; an effect the other way counts as inactive or inconclusive.
SMILES,AMA1-RON2 inh,Cycloheximide cs,HCV inhibitor,Shiga toxin inh,Pf growth 48h,Pf growth 96h
CCOC(=O)[C@]12CCCC=C1N(Cc1ccc3c(c1)OCO3)C(=O)[C@H](CC(=O)NCCC(C)C)C2,-5%,nt,nt,nt,nt,nt
Cc1nc2ccccc2c(=O)n1/N=C/c1cccnc1,16%,2,13%,-11,nt,-1%
O=S(=O)(c1ccc(F)c(F)c1F)N1CCN(C(=S)Nc2ccccc2)CC1,-5%,-1,-16%,-11,2.3µM*,?
CSC1=NC=C(C#N)C2=NC(c3ccc(Cl)cc3)NN12 (stereo unspecified),6%,nt,nt,nt,nt,nt
COc1ccccc1CNC(=O)c1cc2c(s1)CS(=O)(=O)C2,1%,2,-6%,-14,-3%,i
CC1CCCC(C)N1C(=O)COC(=O)c1ccc2ccccc2n1 (stereo unspecified),0%[11.6 µM],nt,9%,nt,nt,nt
CCc1nc2ccc(C(=O)Nc3cc(-c4ccccc4)ccc3OC)cn2c1N(C)Cc1nccs1,0%,nt,nt,nt,nt,nt
CC(=O)c1sc(NC(=O)C2CCN(c3ncnc4sc(C)c(C)c34)CC2)nc1-c1ccccc1,-22%,nt,?,nt,9.3µM*,?
CCCCCCCCCCCCCCCCCCCCCC(=O)Nc1ccn([C@@H]2O[C@H](CO)[C@@H](O)[C@@H]2O)c(=O)n1,nt,nt,nt,nt,6%,-10%
COc1ccc(S(=O)(=O)Nc2ccc3c(c2)OCCO3)cc1OC,-9%,23*,4%,65*,4%,0%
COc1ccccc1OCCNC(=O)CN(c1cccc(C)c1)S(=O)(=O)c1ccccc1,-12%,-2,-25%,-6,15µM*,-24%
Oc1c(C(Nc2nccs2)c2ccc(C(F)(F)F)cc2)ccc2cccnc12 (stereo unspecified),1%,-2,?,20,0.37µM*,-73%
CCOC(=O)N1CCN(C(=O)COc2cc(=O)n(C)c3ccccc23)CC1,1%,-1,6%,-6,11%,?
Cc1noc(C)c1NC(=O)N(C)C[C@H]1Oc2ccc(NC(=O)Cn3cnnn3)cc2C(=O)N([C@H](C)CO)C[C@@H]1C,-1%,nt,-3%,nt,nt,nt
Cn1c(SCC(=O)NC2CC2)nnc1-c1cccs1,-10%,62*,9%,75*,235%,4%
CC(C)n1c(SCC(=O)c2ccc3c(c2)OCCO3)nc2c1c(=O)n(C)c(=O)n2C,-8%,-1,13µM*,24,-17%,-24%
Cc1c(C(=O)N2CCCCC2)sc(NC(=O)C2CC2)c1C#N,-5%,3,15%,2,-5%,nt
Oc1ccc(Oc2ccc(Oc3ccc(O)cc3)cc2)cc1,-7%,17*,-2%,nt,21%,10%
Cc1cc(Nc2ccc(C(=O)O)cc2)nc(N)n1,5%,-3,1%,nt,1%,22%
NS(=O)(=O)c1ccc(CCNC(=O)c2cnccn2)cc1,3%,3,19%,-2,15%,32%
CCCCC(=O)Nc1cccc(-c2nc3ncccc3o2)c1C,13%,15*,-10%,43,21%,-17%
O=C1C(=O)N(Cc2cccs2)c2ccccc21,-2%,-1,22%,-13,3%,-3%
Cc1c(C(=O)N(Cc2ccccc2)C2CCS(=O)(=O)C2)oc2ccccc12 (stereo unspecified),11%,-1,-9%,-2,14%,0%
Cc1c(C)c2cc(Cl)c(OCC(=O)N3CCN(c4ccc(F)cc4)CC3)cc2oc1=O,-4%,-2,18%,-9,8%,-1%
O=C(CC1CCCCC1)NCc1ccccc1Cl,6%,38*,-10%,49,163%,?
SMILES,AMA1-RON2 inh,Cycloheximide cs,HCV inhibitor,Shiga toxin inh,Pf growth 48h,Pf growth 96h
O=C(Cn1cnc2c(oc3ccccc32)c1=O)NCc1ccccc1,14%,2,-11%,17,26%,60%
CC(C)CC(CO)N1CCN(C(=O)c2ccc(Cl)cc2)CCC1=O (stereo unspecified),-4%,nt,-14%[8.37 µM],nt,nt,nt
C/C(=N/NC(=O)c1cccnc1)C1=C(O)CC(C)(C)CC1=O,47%,-6,6%,-16,3%,?
CCOc1ccc(Oc2nc(Nc3ccc(C)cc3)nc(N(C)C)n2)nn1,1%,5,11µM*,-3,3%,nt
Cc1ccc(NC(=O)C2(c3ccccc3)CC2(Cl)Cl)cc1C (stereo unspecified),-2%,66*,-11%,128*,?,?
O=C(CCNC(=O)c1ccco1)NCCN1C(=O)S/C(=C\c2ccc(F)cc2)C1=O,-6%,nt,-12%,nt,60%,-2%
COc1cc(NC(=O)c2ccc(S(=O)(=O)N(C)c3ccccc3)cc2)cc(OC)c1,-7%,nt,11µM*,nt,nt,nt
Cc1cccc(N2CCN(C(=O)CCc3nc4ccccc4c(=O)[nH]3)CC2)c1C,-1%,nt,-2%,nt,nt,nt
CCCCC(=O)N/N=C/c1ccc(Sc2cccc3cccnc23)o1,-2%,39*,?,31,0%,4.1µM*
Cc1noc(C)c1/C=N/Nc1ccccn1,0%,11,-6%,43,115%,-10%
COc1ccc(NC(=O)COC(=O)CNS(=O)(=O)c2ccccc2)cc1OC,-13%,1,14%,1,-3%,31%
COC(=O)c1c(-c2ccc(F)cc2)noc1N,2%,0,14%,-7,25%,4.7µM*
NS(=O)(=O)c1ccc(CNC(=O)c2csc3c2CCCC3)cc1,0%,-3,-3%,4,-5%,21%
O=C1/C(=C/c2cccc(O)c2)SC(=S)N1CC1CCCO1 (stereo unspecified),-18%,32*,7%,72*,?,-13%
C=CCn1c(N)c(C(=O)OC(C)CC)c2nc3ccccc3nc21 (stereo unspecified),29%,1,?,-20,10µM*,nt
CCOC(=O)Cc1csc(NC(=O)Nc2cccc(OC)c2)n1,-2%,17*,-7%,30,?,10µM*
O=C(Nc1ccccc1Br)c1cc(=O)c2ccccc2o1,-5%,23,-19%,99*,121%,165%
CC1CN(C(=O)CSc2nnc(-c3ccc(Cl)cc3)n2C)CC(C)O1 (stereo unspecified),-4%,20*,-4%,55,3%,31%
CCOC(=O)c1c(NC(=O)C2=C(C)NC(=S)NC2c2ccc(C)cc2)sc(C)c1C (stereo unspecified),57%,8,10µM*,21,12µM*,?
COc1ccc(Oc2c(Cl)cnn(-c3ccc(C)cc3)c2=O)cc1,-1%,14*,?,2,2%,-2%
Cc1cc(C)c(C(=O)COC(=O)c2cc([N+](=O)[O-])ccc2N2CCOCC2)cc1C,0%,nt,-22%,nt,10µM*,?
Cc1cc(C(=O)CSc2nc(N)cc(=O)[nH]2)c(C)n1-c1ccc(OC(F)F)cc1,8%,0,?,-13,-10%,-17%
